The source of these data is PubChem BioAssay AID435005 (Broad Institute, 2010).

The structures appear in SMILES notation. Hit rate of the full screen: of about 300,000 compounds, about 2,400 (0.8%) were called active. The sample holds actives, similar compounds and a random draw of the others, so the mix is not that of the screen.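 The calls were made as follows: active = Every replicate reaches about 75%, or at least half do and their mean reaches it too (limit read from the data); inconclusive = At least half of replicates reach the limit but their mean does not; inactive = Under half of replicates reach the limit.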

A short description of this assay: INS-1E beta cell survival under cytokines – luminescence, primary screen (AID 435005).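 Also: 0% = cytokine-treated negative control wells and 100% = positive control rescue; higher means more ATP so stronger rescue from cytokine killing.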 To be noted: INS-1E cytokine-induced death, ATP luminescence, 48 h; active compounds read high; percent of positive-control rescue, neutral wells zero; concentration not given here.
As for `Cc1cc(N2CCN(S(=O)(=O)c3ccc(C)c(C)c3)CC2)c2ccccc2n1`, the protection from apoptosis was 10.4% (inactive).
Turning to `COc1ccc(C(=O)O)cc1S(=O)(=O)NC1CCN(Cc2ccccc2)CC1`, the protection from apoptosis was -4.08% (inactive).
Consider `O=S(=O)(O)Oc1c[nH]c2ccccc12`, for which the protection from apoptosis is 95.8% (active).
On to `COc1ccc2cc1Oc1ccc(cc1)C[C@H]1c3cc(c(OC)cc3CCN1C)Oc1c(O)c(OC)cc3c1[C@H](C2)N(C)CC3`, for which the protection from apoptosis was 98.5% (active).
For `COc1ccc(CCNC(=O)/C(C#N)=C2\N=C(NC(=O)c3cccs3)c3ccccc32)cc1`, the protection from apoptosis is -2.09% (inactive).
Consider `CC(=O)c1c(C)oc2ccc(NS(=O)(=O)c3ccc(C(=O)O)cc3)cc12`, for which the protection from apoptosis was -1.56% (inactive).
Regarding `CCC(=O)NC(Nc1nc2ccc(C)cc2s1)(C(=O)OC)C(F)(F)F` (stereo unspecified), the protection from apoptosis is -2.12% (inactive).
In the case of `O=C1NC(Cc2ccc(O)cc2)c2nc3ccc(Cl)cc3c(=O)n2-c2ccccc21` (stereo unspecified), the protection from apoptosis is -3.47% (inactive).
In the case of `CCOC(=O)c1c(-c2ccc(C)cc2)csc1/N=C(\C)C1=C(O)c2ccccc2C1=O` it was -5.12% (inactive); in that of `CCn1c(=O)c([N+](=O)[O-])c(NCc2ccc3c(c2)OCO3)c2ccccc21`, 1.81% (inactive); in that of `O=C(COc1ccc([N+](=O)[O-])cc1Cl)Nc1ccc2[nH]c(=O)[nH]c2c1`, -0.613% (inactive).
As to `COc1ccc(CCNC(=O)COC(=O)C2CC2C)cc1` (stereo unspecified), the protection from apoptosis was 0.884% (inactive).
As to `CC(=O)N1CCCc2cc(S(=O)(=O)N3CCCC(C(=O)NCc4ccc(Cl)cc4)C3)ccc21` (stereo unspecified), the protection from apoptosis is 4.03% (inactive).
Then `Nc1nonc1-n1nnc(C(=O)N/N=C/c2ccccc2O)c1CN1CCCC1`, with 77.1% (active); and `O=C(NCCc1ccccc1)C1CCN(S(=O)(=O)c2ccc(Br)s2)CC1`, with 2.68% (inactive).
Then `Nc1nonc1-n1nnc(C(=O)N/N=C/c2cc(Br)ccc2O)c1CSC1=NCCS1`, with 86.6% (active); and `CSc1ccc(NC(=O)/C=C/C(=O)O)cc1`, with -4.41% (inactive).
Take `Cc1ccc(S(=O)(=O)N2CCN(C(=O)CN3C(=O)NC(C)(c4ccc(Cl)cc4)C3=O)CC2)c(C)c1` (stereo unspecified): the protection from apoptosis was 0.524% (inactive).
In the case of `O=C(COC(=O)c1ccc(F)cc1)NCC1COc2ccccc2O1` (stereo unspecified) it was -5.32% (inactive); in that of `Cc1[nH]n(-c2ccccc2)c(=O)c1/C=N/NC(=O)c1ccoc1C`, 107% (active); in that of `O=C(Nc1cccc(S(=O)(=O)N2CCCCC2)c1)c1cncc(Br)c1`, -1.23% (inactive).
For `CC(NC(=O)COC(=O)c1ccc2ccccc2n1)c1ccccc1` (stereo unspecified), the protection from apoptosis is -4.86% (inactive).
In the case of `CCOC(=O)c1ccc(NC(=O)c2cccnc2)cc1`, the protection from apoptosis was 112% (active).
Regarding `O=C(COC(=O)c1cccnc1Cl)NC12CC3CC(CC(C3)C1)C2`, the protection from apoptosis is -1.6% (inactive).
Consider `CCn1nnc2cc(C(=O)Nc3ccc(C(=O)OC(C)C)cc3)ccc21`, for which the protection from apoptosis is 1.63% (inactive).
`C=CCC1(CC=C)CCCN1C(=O)c1cc(COc2ccc(-n3cncn3)cc2)on1`: the protection from apoptosis is 104% (active).
As to `Cc1cc(CN(C)C(=O)c2cc(COc3ccc(C)c(C)c3)on2)n[nH]1`, the protection from apoptosis was -0.122% (inactive).
For `CC(C)(C)OC(=O)N/N=C/c1cn(-c2ccccc2)nc1-c1cccnc1`, the protection from apoptosis was 2.76% (inactive).
On to `CC(C)CC(=O)N1CCN(Cc2cccc(Cl)c2)CC1`, for which the protection from apoptosis is 3.65% (inactive).
With `O=C(NNS(=O)(=O)c1c(F)cc(F)c(Cl)c1F)C12CC3CC(CC(C3)C1)C2`, the protection from apoptosis was -12% (inactive).
As to `CC(OC(=O)c1cc2ccccc2[nH]1)C(=O)N(C)c1ccccc1` (stereo unspecified), the protection from apoptosis was -1.05% (inactive).
Regarding `COc1ccc(S(=O)(=O)N(C)C[C@@H]2Oc3ccc(NC(=O)Nc4c(C)noc4C)cc3C(=O)N([C@H](C)CO)C[C@@H]2C)cc1`, the protection from apoptosis is 4.1% (inactive).
In the case of `CCN(CC)C(=O)[C@H]1CC(CC(=O)NCc2ccco2)C(=O)N2CCc3c([nH]c4ccccc34)[C@]12C` (stereo partly specified) it was -1.53% (inactive); in that of `O=C(NCCc1ccc(C(F)(F)F)cc1)c1ccc2c(c1)OCO2`, 5.32% (inactive); in that of `COc1cc(/C=C/C(=O)OCC(=O)c2ccccc2)cc(OC)c1OC`, -3.69% (inactive).
Take `Cc1ccc(S(=O)(=O)N2CCN(C)CC2)cc1`: the protection from apoptosis is 4.63% (inactive).
